# Measured values taken from PubChem BioAssay (NCI).
# Values joined by “and” are separate entries in the source; they are usually repeats but may differ in a detail not shown here. Equal values may be shown once. This is part of a sample that, as a whole, favours compounds with a hit. Of some 83,000 tested, about 20% had one in any assay.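 Single-concentration screen, 48 h exposure, 96-well plates. Endpoint: percent growth. Below 10 = active.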 Active and inactive are the calls of the source.
# Legend:
# Assay in all cases: NCI-60 one-dose screen, 48 h (100 = growth as untreated, 0 = no growth, -100 = all killed)
# Details in all cases: 10 µM unless noted
# TK-10 renal = tested on: TK-10 renal
# SK-MEL-2 melanoma = tested on: SK-MEL-2 melanoma
# SN12C renal = tested on: SN12C renal
# UO-31 renal = tested on: UO-31 renal
# ACHN renal = tested on: ACHN renal
# CAKI-1 renal = tested on: CAKI-1 renal
# A498 renal = tested on: A498 renal
# CCRF-CEM leukemia = tested on: CCRF-CEM leukemia
# MOLT-4 leukemia = tested on: MOLT-4 leukemia
# SR leukemia = tested on: SR leukemia
# RPMI-8226 leukemia = tested on: RPMI-8226 leukemia
# OVCAR-8 ovarian = tested on: OVCAR-8 ovarian
# OVCAR-5 ovarian = tested on: OVCAR-5 ovarian
# OVCAR-4 ovarian = tested on: OVCAR-4 ovarian
# SK-OV-3 ovarian = tested on: SK-OV-3 ovarian
# IGROV1 ovarian = tested on: IGROV1 ovarian
# OVCAR-3 ovarian = tested on: OVCAR-3 ovarian
# HS 578T breast = tested on: HS 578T breast
# NCI/ADR-RES ovarian = tested on: NCI/ADR-RES ovarian
smiles,measurement,setting,value
COC(=O)C(=O)C(C(=O)C(=O)Nc1nc2ccc(C)cc2s1)c1nc2ccc([N+](=O)[O-])cc2[nH]c1=O (centres undefined),growth,TK-10 renal,115% [100 µM] (inactive) and 75.4% [100 µM] (inactive)
CCOC(=O)c1sc(N)nc1-c1ccccc1,growth,SK-MEL-2 melanoma,95.9% (inactive)
same,growth,SN12C renal,104% (inactive)
same,growth,UO-31 renal,85.4% (inactive)
same,growth,TK-10 renal,99% (inactive)
same,growth,ACHN renal,93.7% (inactive)
same,growth,CAKI-1 renal,103% (inactive)
same,growth,A498 renal,94.5% (inactive)
same,growth,CCRF-CEM leukemia,97.7% (inactive)
same,growth,MOLT-4 leukemia,96.1% (inactive)
same,growth,SR leukemia,90.2% (inactive)
same,growth,RPMI-8226 leukemia,99.1% (inactive)
same,growth,OVCAR-8 ovarian,108% (inactive)
same,growth,OVCAR-5 ovarian,90.9% (inactive)
same,growth,OVCAR-4 ovarian,106% (inactive)
same,growth,SK-OV-3 ovarian,93.7% (inactive)
same,growth,IGROV1 ovarian,101% (inactive)
same,growth,OVCAR-3 ovarian,108% (inactive)
same,growth,HS 578T breast,106% (inactive)
same,growth,NCI/ADR-RES ovarian,104% (inactive)
CC(=O)C1=C(C)N2C(=NC3=C(CCc4ccccc43)C2c2ccc(Cl)cc2)S1 (centres undefined),growth,TK-10 renal,72.8% [100 µM] (inactive) and 35.4% [100 µM] (inactive)
C=C1C(=O)OC2CC(C)C3(O)CCC(=O)C3(C)CC12 (centres undefined),growth,TK-10 renal,39.8% [100 µM] (inactive) and 21.4% [100 µM] (inactive)
N#CCCOc1ccccc1,growth,SK-MEL-2 melanoma,89.4% (inactive)
same,growth,SN12C renal,99.8% (inactive)
same,growth,UO-31 renal,92.8% (inactive)
same,growth,TK-10 renal,97.2% (inactive)
same,growth,ACHN renal,102% (inactive)
same,growth,CAKI-1 renal,91.6% (inactive)
same,growth,A498 renal,101% (inactive)
same,growth,CCRF-CEM leukemia,95.7% (inactive)
same,growth,MOLT-4 leukemia,90.4% (inactive)
same,growth,SR leukemia,104% (inactive)
same,growth,RPMI-8226 leukemia,103% (inactive)
same,growth,OVCAR-8 ovarian,98.9% (inactive)
same,growth,OVCAR-5 ovarian,107% (inactive)
same,growth,OVCAR-4 ovarian,98.8% (inactive)
same,growth,IGROV1 ovarian,102% (inactive)
same,growth,OVCAR-3 ovarian,114% (inactive)
same,growth,HS 578T breast,99.5% (inactive)
same,growth,NCI/ADR-RES ovarian,112% (inactive)
COc1ccc(Cn2c(NCCN=C(N)N)nc(=O)n(Cc3ccc(F)cc3)c2=O)cc1,growth,SK-MEL-2 melanoma,101% (inactive)
same,growth,SN12C renal,91.4% (inactive) and 68.8% (inactive)
same,growth,UO-31 renal,77.7% (inactive) and 75.3% (inactive)
same,growth,TK-10 renal,103% (inactive) and 104% (inactive)
same,growth,ACHN renal,97.7% (inactive) and 102% (inactive)
same,growth,A498 renal,92.1% (inactive) and 97.1% (inactive)
same,growth,CCRF-CEM leukemia,93.1% (inactive) and 87.4% (inactive)
same,growth,MOLT-4 leukemia,84.6% (inactive) and 88.4% (inactive)
same,growth,SR leukemia,85.5% (inactive)
same,growth,RPMI-8226 leukemia,87.9% (inactive) and 92.2% (inactive)
same,growth,OVCAR-8 ovarian,101% (inactive) and 99.9% (inactive)
same,growth,OVCAR-5 ovarian,89.9% (inactive) and 95.8% (inactive)
same,growth,OVCAR-4 ovarian,101% (inactive) and 92.5% (inactive)
same,growth,SK-OV-3 ovarian,98.8% (inactive) and 96.2% (inactive)
same,growth,IGROV1 ovarian,90.3% (inactive) and 103% (inactive)
same,growth,OVCAR-3 ovarian,96.5% (inactive) and 104% (inactive)
same,growth,HS 578T breast,87.5% (inactive) and 66.2% (inactive)
same,growth,NCI/ADR-RES ovarian,114% (inactive) and 103% (inactive)
Cc1ccc(-c2noc(C)n2)cc1,growth,SK-MEL-2 melanoma,120% (inactive)
same,growth,SN12C renal,102% (inactive)
same,growth,UO-31 renal,84% (inactive)
same,growth,TK-10 renal,107% (inactive)
same,growth,ACHN renal,105% (inactive)
same,growth,A498 renal,80.8% (inactive)
same,growth,CCRF-CEM leukemia,103% (inactive)
same,growth,MOLT-4 leukemia,90.5% (inactive)
same,growth,SR leukemia,90.7% (inactive)
same,growth,RPMI-8226 leukemia,105% (inactive)
same,growth,OVCAR-8 ovarian,101% (inactive)
same,growth,OVCAR-5 ovarian,98.9% (inactive)
same,growth,OVCAR-4 ovarian,118% (inactive)
same,growth,SK-OV-3 ovarian,112% (inactive)
same,growth,IGROV1 ovarian,102% (inactive)
same,growth,OVCAR-3 ovarian,122% (inactive)
same,growth,HS 578T breast,107% (inactive)
same,growth,NCI/ADR-RES ovarian,108% (inactive)
Cc1ccc(C)c(NC(=O)/C(=N\N)C(c2cnc3ccc([N+](=O)[O-])cc3n2)[N+](=O)[O-])c1 (centres undefined),growth,TK-10 renal,146% [100 µM] (inactive) and 18.1% [100 µM] (inactive)
O=C(O)CCCC(=O)Nn1c(Cc2ccc(Cl)cc2)n[nH]c1=O,growth,TK-10 renal,85.5% [100 µM] (inactive) and 95% [100 µM] (inactive)
CC1=CC(=O)c2ccc(C)cc2C1=O,growth,TK-10 renal,-100% [100 µM] (active)
N#CC1(C#N)C2CCCCC23OC(=N)C1(C#N)C(c1ccco1)O3 (centres undefined),growth,TK-10 renal,-40.6% [100 µM] (active)
COc1ccc2c(=O)c(-c3cc4c(cc3OC)OCO4)coc2c1,growth,TK-10 renal,8.9% [100 µM] (active) and 12.1% [100 µM] (inactive)
COC(=O)c1cnn2c1n[n+]([O-])c1ccccc12,growth,TK-10 renal,126% [100 µM] (inactive) and 78.8% [100 µM] (inactive)
COc1cc2nc(N3CCC[C@@H](NC(=O)C4COc5ccccc5O4)C3)nc(N)c2cc1OC (some centres undefined),growth,SK-MEL-2 melanoma,112% (inactive) and 107% (inactive)
same,growth,SN12C renal,104% (inactive) and 103% (inactive)
same,growth,UO-31 renal,85.7% (inactive) and 65.2% (inactive)
same,growth,TK-10 renal,98.6% (inactive) and 89.7% (inactive)
same,growth,ACHN renal,103% (inactive) and 96.4% (inactive)
same,growth,CAKI-1 renal,92% (inactive) and 89.6% (inactive)
same,growth,A498 renal,99.4% (inactive) and 83.5% (inactive)
same,growth,CCRF-CEM leukemia,96.2% (inactive) and 103% (inactive)
same,growth,MOLT-4 leukemia,88% (inactive) and 94.3% (inactive)
same,growth,SR leukemia,88.3% (inactive) and 91.2% (inactive)
same,growth,RPMI-8226 leukemia,95.2% (inactive) and 91.4% (inactive)
same,growth,OVCAR-8 ovarian,100% (inactive) and 94.3% (inactive)
same,growth,OVCAR-5 ovarian,102% (inactive) and 97.1% (inactive)
same,growth,OVCAR-4 ovarian,101% (inactive) and 95.4% (inactive)
same,growth,SK-OV-3 ovarian,105% (inactive) and 106% (inactive)
same,growth,IGROV1 ovarian,105% (inactive) and 108% (inactive)
same,growth,OVCAR-3 ovarian,105% (inactive) and 106% (inactive)
same,growth,HS 578T breast,110% (inactive) and 109% (inactive)
same,growth,NCI/ADR-RES ovarian,109% (inactive) and 106% (inactive)
Nc1ccc2ccc(N)cc2c1,growth,SK-MEL-2 melanoma,68.4% (inactive)
same,growth,SN12C renal,88.5% (inactive)
same,growth,UO-31 renal,59.4% (inactive)
same,growth,TK-10 renal,117% (inactive)
same,growth,ACHN renal,84.8% (inactive)
same,growth,CAKI-1 renal,75.7% (inactive)
same,growth,A498 renal,100% (inactive)
same,growth,MOLT-4 leukemia,76.8% (inactive)
same,growth,SR leukemia,36.8% (inactive)
same,growth,RPMI-8226 leukemia,84.6% (inactive)
same,growth,OVCAR-8 ovarian,82% (inactive)
same,growth,OVCAR-5 ovarian,124% (inactive)
same,growth,OVCAR-4 ovarian,40% (inactive)
same,growth,IGROV1 ovarian,73.6% (inactive)
same,growth,OVCAR-3 ovarian,25.5% (inactive)
same,growth,HS 578T breast,104% (inactive)
same,growth,NCI/ADR-RES ovarian,73.5% (inactive)
N=C1N=C(N)CS1,growth,SK-MEL-2 melanoma,116% (inactive)
same,growth,SN12C renal,99.9% (inactive)
same,growth,UO-31 renal,93.2% (inactive)
same,growth,TK-10 renal,131% (inactive)
same,growth,ACHN renal,116% (inactive)
same,growth,CAKI-1 renal,96.5% (inactive)
same,growth,A498 renal,90.7% (inactive)
same,growth,CCRF-CEM leukemia,104% (inactive)
same,growth,MOLT-4 leukemia,99.1% (inactive)
same,growth,RPMI-8226 leukemia,107% (inactive)
same,growth,OVCAR-8 ovarian,99.9% (inactive)
same,growth,OVCAR-5 ovarian,109% (inactive)
same,growth,OVCAR-4 ovarian,99.8% (inactive)
same,growth,IGROV1 ovarian,105% (inactive)
same,growth,OVCAR-3 ovarian,106% (inactive)
same,growth,HS 578T breast,109% (inactive)
same,growth,NCI/ADR-RES ovarian,113% (inactive)
COc1c2c(c3c(c1OC)c(=O)c1ccccc1n3C)OCO2,growth,TK-10 renal,74.8% [100 µM] (inactive)
N#C/C(=C/c1c(O)ccc2ccccc12)C(N)=O,growth,SK-MEL-2 melanoma,87.6% (inactive)
same,growth,SN12C renal,108% (inactive)
same,growth,UO-31 renal,54% (inactive)
same,growth,TK-10 renal,114% (inactive)
same,growth,ACHN renal,92.4% (inactive)
same,growth,CAKI-1 renal,84% (inactive)
same,growth,A498 renal,107% (inactive)
same,growth,MOLT-4 leukemia,92.4% (inactive)
same,growth,RPMI-8226 leukemia,88.2% (inactive)
same,growth,OVCAR-8 ovarian,105% (inactive)
same,growth,OVCAR-5 ovarian,105% (inactive)
same,growth,OVCAR-4 ovarian,92% (inactive)
same,growth,SK-OV-3 ovarian,92.6% (inactive)
same,growth,IGROV1 ovarian,93.4% (inactive)
same,growth,OVCAR-3 ovarian,90.1% (inactive)
same,growth,HS 578T breast,113% (inactive)
same,growth,NCI/ADR-RES ovarian,94.6% (inactive)
Cc1ccc(NC(=O)/C(=N\NC(N)=O)c2c(O)c3ccccc3[nH]c2=O)cc1,growth,TK-10 renal,123% [100 µM] (inactive) and 118% [100 µM] (inactive)
C[N+](C)(C)CN1C(=O)c2ccccc2C1=O,growth,SN12C renal,100% (inactive)
same,growth,UO-31 renal,97.3% (inactive)
same,growth,ACHN renal,102% (inactive)
same,growth,A498 renal,98.2% (inactive)
same,growth,CCRF-CEM leukemia,101% (inactive)
same,growth,MOLT-4 leukemia,94.2% (inactive)
same,growth,RPMI-8226 leukemia,106% (inactive)
same,growth,OVCAR-8 ovarian,97.4% (inactive)
same,growth,OVCAR-5 ovarian,105% (inactive)
same,growth,OVCAR-4 ovarian,101% (inactive)
same,growth,OVCAR-3 ovarian,109% (inactive)
same,growth,NCI/ADR-RES ovarian,112% (inactive)
COc1cc(NS(C)(=O)=O)ccc1Nc1c2ccccc2nc2c(C)cccc12,growth,SK-MEL-2 melanoma,20.4% (inactive) and 44.2% (inactive)
same,growth,SN12C renal,-8.74% (active) and 6.11% (active)
same,growth,UO-31 renal,-22.1% (active) and -17.6% (active)
same,growth,TK-10 renal,-39.5% (active) and -35.3% (active)
same,growth,ACHN renal,-60.1% (active) and -56.2% (active)
same,growth,CAKI-1 renal,-35.7% (active) and -10.5% (active)
same,growth,A498 renal,-44% (active) and -27.8% (active)
same,growth,CCRF-CEM leukemia,-11% (active)
same,growth,MOLT-4 leukemia,-12.1% (active) and -13.6% (active)
same,growth,RPMI-8226 leukemia,-36.4% (active) and -21.4% (active)
same,growth,OVCAR-8 ovarian,0.169% (active) and 1.18% (active)
same,growth,OVCAR-5 ovarian,4.75% (active) and 8.59% (active)
same,growth,OVCAR-4 ovarian,42.9% (inactive) and 62.8% (inactive)
same,growth,SK-OV-3 ovarian,5.9% (active) and 11.9% (inactive)
same,growth,IGROV1 ovarian,2.93% (active) and 14.4% (inactive)
same,growth,OVCAR-3 ovarian,-57% (active) and 24.6% (inactive)
same,growth,HS 578T breast,32.7% (inactive) and 43% (inactive)
same,growth,NCI/ADR-RES ovarian,27.7% (inactive) and 40.4% (inactive)
